# According to PubChem BioAssay (EPA / NIEHS):
# Inconclusive results are not listed. Calls of active or inactive are those of the source. How the source made its calls: active means hit-call score of the fitted dose curve at least 0.9, where 1 is the maximum; inconclusive means response in the unintended direction; inactive means score below 0.9.
# Target: human Thyroid Receptor alpha (THRa1), THRA (gene 7067) (UniProt P10827)
# Assay: ATG_THRa1_TRANS: Attagene TRANS-FACTORIAL HepG2 Assay for human Thyroid Receptor alpha (THRa1) (AID 2283014)
# Experimental: ATG_TRANS is a cell-based, multiplexed-readout assay that uses HepG2, a human liver cell line, with measurements taken at 24 hours after chemical dosing in a 24-well plate.ATG_THRa1_TRANS is one of 30 assay component(s) measured or calculated from the ATG_TRANS assay. It is designed to make measurements of mRNA induction, a form of inducible reporter, as detected with fluorescence intensity signals by Reverse transcription polymerase chain reaction (RT-PCR) and Capillary electrophoresis technology.Data from the assay component ATG_THRa1_TRANS was analyzed into 1 assay endpoint. This assay endpoint, ATG_THRa1_TRANS, was analyzed in the positive analysis fitting direction relative to DMSO as the negative control and baseline of activity. Using a type of inducible reporter, measures of mRNA for gain-of-signal activity can be used to understand the reporter gene at the transcription factor-level as they relate to the gene THRA. Furthermore, this assay endpoint can be referred to as a primary readout, because this assay has produced multiple assay endpoints where this one serves a reporter gene function. To generalize the intended target to other relatable targets, this assay endpoint is annotated to the nuclear receptor intended target family, where the subfamily is non-steroidal.
# Human liver HepG2 cells are transiently transfected with multiple reporter transcription units (MRTUs) in 6-well plates using FuGene 6 reagent (Roche; 3 ml FuGene/1 mg DNA). The MRTU constructs are regulated by a cis-regulating element (promoter). […] A major difference between the CIS and TRANS system is that in CIS activities of endogenous TFs are measured, whereas the TRANS assay evaluates changes in activities of exogenous, chimeric NR-Gal4 proteins. […] At the end of 24 hour incubation, total RNA was isolated using TriZol reagent (Invitrogen). The isolated RNA is then reverse-transcribed using oligo(dT) primer and Mo-MLV reverse transcriptase (Invitrogen) with DNAse I (Ambion) treatment for 30 min. The one-tenth of the produced cDNA was amplified by PCR using Taq DNA polymerase (Invitrogen) and two reporter sequence-specific primers. The PCR products were fluorescently labeled by primer extension with 6-arboxyfluorescein (6-FAM) 5'-labeled reporter sequence-specific primer (2 min at 95 C, 20 s at 68 C and 10 min at 72 C) and these products were digested with 5U of HpaI (New England Biolabs) for 2h at 37 C. The fragments were purified using Qiaquick PCR columns (Qiagen), analyzed on an ABI 3130xL genetic analyzer (Applied Biosystems) with peak positions identified by using a set of X-rhodamine (ROX)-labeled MapMarker1000 molecular weight standards (BioVentures). The raw capillary electrophoresis data was processed using Attagraph software (Attagene).
# Chain of human Thyroid Receptor alpha (THRa1), THRA (gene 7067) (P10827 whole entry, looked up): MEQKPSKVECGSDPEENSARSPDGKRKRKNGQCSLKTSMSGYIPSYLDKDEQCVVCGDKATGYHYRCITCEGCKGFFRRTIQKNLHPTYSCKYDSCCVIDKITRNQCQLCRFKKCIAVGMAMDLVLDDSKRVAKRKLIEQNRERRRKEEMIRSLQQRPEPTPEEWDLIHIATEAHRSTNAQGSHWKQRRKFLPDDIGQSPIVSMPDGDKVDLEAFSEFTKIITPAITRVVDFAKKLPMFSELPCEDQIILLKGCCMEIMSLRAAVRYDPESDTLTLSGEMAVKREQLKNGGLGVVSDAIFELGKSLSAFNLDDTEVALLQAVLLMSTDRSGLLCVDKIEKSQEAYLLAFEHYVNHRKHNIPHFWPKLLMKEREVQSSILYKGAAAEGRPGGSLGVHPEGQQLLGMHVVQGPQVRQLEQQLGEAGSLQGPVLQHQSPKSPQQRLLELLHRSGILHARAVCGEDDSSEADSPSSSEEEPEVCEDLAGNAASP
row,Compound,outcome
1,CCCCOC(=O)C(C)OC(=O)CCC (stereo not given),inactive
2,CCCOC(=O)CC,inactive
3,CCCCCC1C(=O)CCC1CC(=O)OC (stereo not given),inactive
4,O=C1CCC(=O)N1,inactive
5,O=c1cc(-c2ccc(O)cc2)oc2cc(O)cc(O)c12,inactive
6,CCCCCCCCOC(C)=O,inactive
7,CC(=O)c1cccnc1,inactive
8,N#CCCCC(C#N)CCC#N (stereo not given),inactive
9,NC(=O)c1cccnc1,inactive
10,C1COCO1,inactive
11,C#C[C@]1(O)CC[C@H]2[C@@H]3CCc4cc(O)ccc4[C@H]3CC[C@@]21C,inactive
12,O=[N+]([O-])c1cc(N(CCO)CCO)ccc1NCCO,inactive
13,O=C1OC2(c3ccc(O)cc3Oc3cc(O)ccc32)c2ccccc21,inactive
14,CCCCOCCOCCO,inactive
15,COc1ccc(C(C)=O)cc1,inactive
16,CC/C=C\CCCCO,inactive
17,O=c1cc[nH]cc1,inactive
18,CCCCOCCOC(=O)c1ccccc1C(=O)OCCOCCCC,inactive
19,CC1COC(=O)O1 (stereo not given),inactive
20,NC(N)=S,inactive

row,Compound,outcome
1,CCCCCCCCCCCCCCCCCC(=O)OCCCCCCCCCCCCCC(C)C,inactive
2,CC/C=C\CCOC(=O)C(C)C,inactive
3,c1coc(CNc2ncnc3nc[nH]c23)c1,inactive
4,CC(C)N1C(=O)c2ccccc2C1=O,inactive
5,CC(=O)CC(=O)N(C)C,inactive
6,OC[C@H]1O[C@@H](O[C@H]2[C@H](O)[C@@H](O)[C@H](O)O[C@@H]2CO)[C@H](O)[C@@H](O)[C@H]1O,inactive
7,[Cl][Dy]([Cl])[Cl],inactive
8,O=C1CCCCCCCCCCCC(=O)OCCO1,inactive
9,[Na+],inactive
10,CC(C)COC(=O)c1ccccc1,inactive
11,CCCCCCCCSCc1cc(C)c(O)c(CSCCCCCCCC)c1,inactive
12,CCOc1ccc(NC(C)=O)cc1,inactive
13,COc1cc(OC)c2ccc(=O)oc2c1,inactive
14,CCC=C(C)C=O,inactive
15,Nc1ccc(O)c(N)c1,inactive
16,NNC(=O)OCc1ccccc1,inactive
17,CC(C)Cc1ccc(C(C)C(=O)O)cc1 (stereo not given),inactive
18,CC(C)COC(=O)c1ccccc1O,inactive
19,O=Cc1ccccc1O,inactive
20,c1ccc(OCCOc2ccccc2)cc1,inactive
